Among the test systems are NCI-H23 lung; NCI-H226 lung; NCI-H322M lung; HOP-62 NSCLC; NCI-H460 lung; NCI-H522 lung; A549/ATCC NSCLC; 786-0 renal; COLO 205 colon; DU-145 prostate; K-562 leukemia; MALME-3M melanoma; MDA-MB-231 breast; RXF 393 renal; SF-268 CNS; SF-295 CNS; SF-539 CNS; UACC-257 melanoma; M14 melanoma; HCT-15 colon.
Assay in all cases: NCI-60 one-dose screen, 48 h (100 = growth as untreated, 0 = no growth, -100 = all killed)
Holding throughout (conditions): 10 µM

Molecules are shown by their SMILES. This is part of a sample that, as a whole, favours compounds with a hit. Of some 83,000 tested, about 20% had one in any assay.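 Each cell line was grown in a 96-well plate and treated with one concentration of compound for 48 hours. Values below 10 were considered active.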 Unmarked numbers belong to inactive results. Calls of active or inactive are those of the source.

`Cc1ccc(NC(=O)Nc2cccnc2)cc1NC(=O)Nc1cccnc1`: the growth was 88.4% with NCI-H23 lung; 95.3% in the test with NCI-H226 lung; 100% in the test with NCI-H322M lung; 117% in the test with HOP-62 NSCLC; 85.9% in the test with NCI-H460 lung; -37.3% (active) in the test on NCI-H522 lung. Also, the growth in the test with A549/ATCC NSCLC is 30.8%; in the test on 786-0 renal it was 94.8%; in the test on COLO 205 colon it was 118%; in the test on DU-145 prostate, 98.2%; with K-562 leukemia it was 57.4%; with MALME-3M melanoma it was 102%. Also, the growth in the test with MDA-MB-231 breast is 92.8%; in the test on RXF 393 renal, 82.7%; with SF-268 CNS it was 96.8%; in the test on SF-295 CNS it was 77.9%; in the test on SF-539 CNS, 87.5%; in the test with UACC-257 melanoma, 10.9%. Besides, the growth in the test with M14 melanoma is 91.6%; in the test with HCT-15 colon it was 84%.

As to `COc1ccccc1/C=C/C(=O)c1ccccc1`, the growth with NCI-H23 lung was 84.7%; in the test with NCI-H226 lung it was 85%; in the test with NCI-H322M lung, 91.9%; in the test with HOP-62 NSCLC it was 88.3%; in the test on NCI-H460 lung, 90%; with NCI-H522 lung, 62.7%. Further, the growth was 67% with A549/ATCC NSCLC; 98.4% in the test with 786-0 renal; 84.8% in the test on COLO 205 colon; 87.6% in the test on DU-145 prostate; 6.19% (active) in the test with K-562 leukemia; 90.8% in the test on MALME-3M melanoma. For the same compound, the growth is 80.5% in the test with MDA-MB-231 breast; 92% in the test on RXF 393 renal; 87.9% in the test with SF-268 CNS; 101% in the test with SF-295 CNS; 92% with SF-539 CNS; 94.3% in the test with UACC-257 melanoma. Moreover, the growth in the test with M14 melanoma was 85.7%; in the test on HCT-15 colon, 61.6%.

For `COc1ccc(-c2cc(/C=C3\C(=O)Nc4ccc(Cl)cc43)[nH]n2)cc1OC`, the growth in the test on NCI-H23 lung is 101%; in the test on NCI-H226 lung, 85.5%; with NCI-H322M lung, 70.6%; with HOP-62 NSCLC it was 97.7%; in the test with NCI-H460 lung, 79.9%; in the test with NCI-H522 lung, 89%. In addition, the growth was 89.5% in the test with A549/ATCC NSCLC; 102% in the test with 786-0 renal; 89.7% in the test with COLO 205 colon; 76.4% in the test with DU-145 prostate; 100% with K-562 leukemia; 87.3% in the test with MALME-3M melanoma. Besides, the growth in the test on MDA-MB-231 breast is 79.6%; in the test with RXF 393 renal it was 88.5%; in the test on SF-268 CNS it was 85.8%; in the test with SF-295 CNS, 99.6%; in the test with SF-539 CNS, 82.2%; in the test with UACC-257 melanoma, 132%. Further, the growth with M14 melanoma was 101%; with HCT-15 colon, 77.5%.

With `O=C(Nc1ccc(OS(=O)(=O)c2ccccc2)cc1)C12CC3CC(CC(C3)C1)C2`, the growth in the test on NCI-H23 lung was 51.5%; with NCI-H226 lung, 60.4%; in the test with NCI-H322M lung it was 68.7%; with HOP-62 NSCLC it was 74.4%; in the test on NCI-H460 lung, 35.5%; in the test on NCI-H522 lung it was 50.9%. The growth in the test with A549/ATCC NSCLC was 41.6%; in the test with 786-0 renal it was 57.5%; in the test with COLO 205 colon, -0.16% (active); in the test with DU-145 prostate, 71.6%; in the test on K-562 leukemia, 13%; with MALME-3M melanoma, 55.8%. For the same compound, the growth in the test with MDA-MB-231 breast was 19.9%; in the test with RXF 393 renal, 26.8%; in the test with SF-268 CNS it was 78.6%; in the test on SF-295 CNS, 45.6%; with SF-539 CNS, 19.7%; with UACC-257 melanoma it was 37.8%. Also, the growth in the test on M14 melanoma is 47.2%; with HCT-15 colon, 29.9%.

As for `CCCCC/C=C/C(=O)CCc1ccc(O)c(OC)c1`, the growth with NCI-H23 lung is 89.2%; with NCI-H226 lung, 87.8%; with NCI-H322M lung, 106%; in the test on HOP-62 NSCLC it was 107%; in the test on NCI-H460 lung it was 97.3%; in the test on NCI-H522 lung, 60.8%. Moreover, the growth in the test on A549/ATCC NSCLC was 82.6%; in the test with 786-0 renal, 91.1%; in the test with COLO 205 colon, 108%; in the test with DU-145 prostate, 76.9%; with K-562 leukemia, 59.9%; in the test with MALME-3M melanoma, 23%. The growth with MDA-MB-231 breast was 79.3%; with RXF 393 renal, 74.6%; in the test on SF-268 CNS, 86.9%; in the test with SF-295 CNS, 96.4%; in the test on SF-539 CNS it was 90.1%; in the test with UACC-257 melanoma it was 91.9%. Moreover, the growth in the test on M14 melanoma is 80.7%; in the test on HCT-15 colon, 88.2%.

Consider `O=C(Nc1ccc(CN2CCc3nc4cc(O)c(O)cc4cc32)cc1)c1ccc(Cl)c(Cl)c1`, for which the growth in the test with NCI-H23 lung is 105%; in the test on NCI-H226 lung it was 78.7%; with NCI-H322M lung, 94%; with HOP-62 NSCLC, 107%; in the test on NCI-H460 lung, 102%; in the test on NCI-H522 lung, 101%. For the same compound, the growth in the test on A549/ATCC NSCLC was 111%; with 786-0 renal it was 104%; with COLO 205 colon it was 99.4%; with DU-145 prostate, 104%; in the test with K-562 leukemia, 115%; with MALME-3M melanoma, 93%. In addition, the growth is 103% with MDA-MB-231 breast; 89.4% with RXF 393 renal; 96.6% with SF-268 CNS; 101% with SF-295 CNS; 94.2% in the test with SF-539 CNS; 103% in the test on UACC-257 melanoma. The results for the growth in the test on M14 melanoma and in the test on HCT-15 colon were 98.4% and 101%, respectively.

Take `COc1ccc(-c2nn(-c3cccc(NC(=O)c4ccc(Cl)c(Cl)c4)c3)cc2-c2ccncc2)cc1Cl`: the growth in the test on NCI-H23 lung is 94.9%; with NCI-H226 lung, 83.5%; in the test with NCI-H322M lung, 83.6%; in the test on HOP-62 NSCLC, 94%; in the test on NCI-H460 lung, 79.4%; in the test on NCI-H522 lung it was 33.3%. Further, the growth is 70% with A549/ATCC NSCLC; 80% in the test on 786-0 renal; 86.2% with COLO 205 colon; 92.1% with DU-145 prostate; 36.3% in the test with K-562 leukemia; 58.4% with MALME-3M melanoma. The growth with MDA-MB-231 breast was 78%; with RXF 393 renal, 65.9%; in the test with SF-268 CNS, 89.8%; with SF-295 CNS, 65%; with SF-539 CNS it was 72.2%; in the test with UACC-257 melanoma it was 86.9%. Also, the growth with M14 melanoma was 75.6%; with HCT-15 colon, 75.2%.
